Measured values from the supplement of paper PMC13380429.

Tested on: Vero E6 infected with SARS-CoV-2
Test: inhibition of SARS-CoV-2 cytopathic effect; higher = more antiviral protection, active = above 15
Details: 48 h

Measured: inhibition of SARS-CoV-2 cytopathic effect

Cn1cc(-c2ccc3nnc(C(F)(F)c4ccc5ncccc5c4)n3n2)cn1
inactive: 1 nM 0.45% | 8.33 nM 2.96% | 100 nM 4.23% | 833.33 nM 0.5% | 10000 nM 6.76%

CCOc1ccc(S(=O)(=O)O)c2cccnc12 [actinoquinol]
inactive: 1 nM 0.25% | 8.33 nM 0.94% | 100 nM 0.78% | 833.33 nM 1.14% | 10000 nM -3.36%

O=c1[nH]c(=O)c2ccccc2o1 [carsalam]
inactive: 1 nM -1.46% | 8.33 nM 0.95% | 100 nM 4.79% | 833.33 nM 0.99% | 10000 nM 4.32%

O=C1c2ccccc2CCC1CNCCc1ccc(O)cc1 (stereo not given)
inactive: 1 nM 0.05% | 8.33 nM -1.18% | 100 nM -2.27% | 833.33 nM -0.45% | 10000 nM -0.46%

COc1cc2ncnc(Nc3ccc(O)c(Br)c3)c2cc1OC
inactive: 1 nM 0.67% | 8.33 nM -0.59% | 100 nM -3.04% | 833.33 nM -5.16% | 10000 nM -9.51%

OB1OCc2cc(F)ccc21 [tavaborole]
inactive: 1 nM -0.98% | 8.33 nM 1.46% | 100 nM -1.21% | 833.33 nM 2.11% | 10000 nM -2.53%
